Results on seven molecules are retold here after ChEMBL document CHEMBL1961873, “Compounds: GSK PKIS; Assays: Nanosyn kinase panel” (2012).

For experiment [1], the target named is CDK3/Cyclin E (Homo sapiens) (UniProt P24864+Q00526). As to conditions: at 1 µM.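 Note: each figure is a mean percent inhibition of the CDK3/cyclin E complex.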
The target of experiment [2] is Cyclin-dependent kinase 4 (Homo sapiens) (UniProt P11802). As to conditions: at 0.1 µM.
Experiment [3] has the same target. The settings on record: at 1 µM.
Experiment [4] has as its target Cyclin-dependent kinase 5 (Homo sapiens) (UniProt Q00535). The settings on record: at 0.1 µM.
Experiment [5] has the same target. As to conditions: at 1 µM.
The target in experiment [6] is Cyclin-dependent kinase 6 (Homo sapiens) (UniProt Q00534). As to conditions: at 0.1 µM.
Cyclin-dependent kinase 6 (Homo sapiens), sequence (Q00534 whole entry): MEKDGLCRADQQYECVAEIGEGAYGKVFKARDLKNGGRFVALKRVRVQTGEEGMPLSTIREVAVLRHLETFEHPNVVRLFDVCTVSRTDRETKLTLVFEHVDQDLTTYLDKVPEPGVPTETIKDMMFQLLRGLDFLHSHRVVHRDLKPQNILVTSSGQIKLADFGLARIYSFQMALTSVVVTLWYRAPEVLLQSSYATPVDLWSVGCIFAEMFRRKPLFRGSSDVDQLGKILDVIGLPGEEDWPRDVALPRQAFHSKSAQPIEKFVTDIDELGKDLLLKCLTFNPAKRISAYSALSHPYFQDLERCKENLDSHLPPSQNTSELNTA
For experiment [7] the target is unchanged. As to conditions: at 1 µM.
For experiment [8], the target named is Dual specificity protein kinase CLK2 (Homo sapiens) (UniProt P49760). The settings on record: at 0.1 µM.
Dual specificity protein kinase CLK2 (Homo sapiens), sequence (P49760 whole entry, looked up): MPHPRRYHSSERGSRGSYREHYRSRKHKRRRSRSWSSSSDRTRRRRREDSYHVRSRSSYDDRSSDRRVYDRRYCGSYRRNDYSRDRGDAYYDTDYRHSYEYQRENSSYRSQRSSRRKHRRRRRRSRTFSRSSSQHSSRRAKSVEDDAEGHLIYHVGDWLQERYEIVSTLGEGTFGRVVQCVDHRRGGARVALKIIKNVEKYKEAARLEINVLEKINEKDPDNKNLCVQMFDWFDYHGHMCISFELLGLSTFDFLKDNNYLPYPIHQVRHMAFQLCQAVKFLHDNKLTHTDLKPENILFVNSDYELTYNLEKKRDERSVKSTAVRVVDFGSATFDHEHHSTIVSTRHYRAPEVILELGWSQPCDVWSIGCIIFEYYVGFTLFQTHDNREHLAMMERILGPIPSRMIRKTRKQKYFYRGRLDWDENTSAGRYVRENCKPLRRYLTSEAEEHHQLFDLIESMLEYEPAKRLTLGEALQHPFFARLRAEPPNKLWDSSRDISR
Experiment [9] has the same target. As to conditions: at 1 µM.
Experiment [10] has as its target Dual specificity protein kinase CLK3 (Homo sapiens) (UniProt P49761). The settings on record: at 0.1 µM.
The target is the same in experiment [11]. The settings on record: at 1 µM.
Experiment [12] has as its target Dual specificity tyrosine-phosphorylation-regulated kinase 1A (Homo sapiens) (UniProt Q13627). As to conditions: at 0.1 µM.
The target is the same in experiment [13]. The settings on record: at 1 µM.
Experiment [14] concerns the target Dual specificity tyrosine-phosphorylation-regulated kinase 1B (Homo sapiens) (UniProt Q9Y463). As to conditions: at 0.1 µM.
Experiment [15] shares this target. As to conditions: at 1 µM.
Experiment [16] deals with T1, Dual specificity tyrosine-phosphorylation-regulated kinase 2 (Homo sapiens) (UniProt Q92630).
T1 sequence (whole entry): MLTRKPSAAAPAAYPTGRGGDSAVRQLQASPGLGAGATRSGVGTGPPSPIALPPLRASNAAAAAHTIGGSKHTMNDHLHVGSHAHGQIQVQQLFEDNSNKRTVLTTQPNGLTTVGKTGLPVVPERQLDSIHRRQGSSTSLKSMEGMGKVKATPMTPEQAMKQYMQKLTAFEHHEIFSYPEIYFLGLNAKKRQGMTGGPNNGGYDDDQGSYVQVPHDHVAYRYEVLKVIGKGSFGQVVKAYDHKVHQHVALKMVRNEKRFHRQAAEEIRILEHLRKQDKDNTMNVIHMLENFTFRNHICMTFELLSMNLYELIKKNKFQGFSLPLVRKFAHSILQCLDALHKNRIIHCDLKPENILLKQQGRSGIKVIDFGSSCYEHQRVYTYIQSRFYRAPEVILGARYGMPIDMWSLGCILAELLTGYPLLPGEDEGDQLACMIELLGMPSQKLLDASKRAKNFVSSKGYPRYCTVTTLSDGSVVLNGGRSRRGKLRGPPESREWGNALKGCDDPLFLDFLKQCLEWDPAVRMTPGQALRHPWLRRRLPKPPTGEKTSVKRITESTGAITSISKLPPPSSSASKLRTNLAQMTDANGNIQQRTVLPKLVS
As to conditions: at 0.1 µM.

For experiment [17], the target named is T1, Dual specificity tyrosine-phosphorylation-regulated kinase 2 (Homo sapiens). As to conditions: at 1 µM.
The target of experiment [18] is Glycogen synthase kinase-3 alpha (Homo sapiens) (UniProt P49840). As to conditions: at 0.1 µM.
Glycogen synthase kinase-3 alpha (Homo sapiens), sequence (P49840 2-483 limits assumed): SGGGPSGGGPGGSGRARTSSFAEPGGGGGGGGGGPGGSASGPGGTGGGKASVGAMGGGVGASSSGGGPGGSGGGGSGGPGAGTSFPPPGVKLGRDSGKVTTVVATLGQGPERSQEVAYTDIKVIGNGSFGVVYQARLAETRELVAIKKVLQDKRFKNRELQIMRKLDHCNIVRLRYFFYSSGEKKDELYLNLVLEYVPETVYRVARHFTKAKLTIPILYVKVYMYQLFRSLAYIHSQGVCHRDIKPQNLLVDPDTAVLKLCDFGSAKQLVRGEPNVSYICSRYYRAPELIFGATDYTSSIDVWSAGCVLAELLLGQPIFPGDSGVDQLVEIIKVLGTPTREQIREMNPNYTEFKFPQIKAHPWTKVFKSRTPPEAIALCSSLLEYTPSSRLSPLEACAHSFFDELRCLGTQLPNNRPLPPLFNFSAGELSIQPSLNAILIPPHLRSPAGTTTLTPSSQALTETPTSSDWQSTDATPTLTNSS
Experiment [19] has the same target. The settings on record: at 1 µM.
In experiment [20] the target is Glycogen synthase kinase-3 beta (Homo sapiens) (UniProt P49841). As to conditions: at 0.1 µM.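 Note: values are mean percent inhibition of GSK3B activity, from the GSK Published Kinase Inhibitor Set (PKIS) screening dataset.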
Glycogen synthase kinase-3 beta (Homo sapiens), sequence (P49841 whole entry, looked up): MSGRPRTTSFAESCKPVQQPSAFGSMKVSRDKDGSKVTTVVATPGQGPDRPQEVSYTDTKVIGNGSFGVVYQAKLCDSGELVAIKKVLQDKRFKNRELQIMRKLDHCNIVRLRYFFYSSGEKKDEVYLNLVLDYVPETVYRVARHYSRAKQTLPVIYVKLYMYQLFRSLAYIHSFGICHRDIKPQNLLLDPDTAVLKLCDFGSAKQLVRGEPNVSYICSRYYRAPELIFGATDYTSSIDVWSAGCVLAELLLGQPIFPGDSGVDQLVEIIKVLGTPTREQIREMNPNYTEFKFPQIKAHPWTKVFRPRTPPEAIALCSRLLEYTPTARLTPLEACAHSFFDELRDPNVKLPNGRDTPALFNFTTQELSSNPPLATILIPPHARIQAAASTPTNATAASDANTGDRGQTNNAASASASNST

CDK3/Cyclin E (Homo sapiens), sequence (P24864 whole entry, looked up): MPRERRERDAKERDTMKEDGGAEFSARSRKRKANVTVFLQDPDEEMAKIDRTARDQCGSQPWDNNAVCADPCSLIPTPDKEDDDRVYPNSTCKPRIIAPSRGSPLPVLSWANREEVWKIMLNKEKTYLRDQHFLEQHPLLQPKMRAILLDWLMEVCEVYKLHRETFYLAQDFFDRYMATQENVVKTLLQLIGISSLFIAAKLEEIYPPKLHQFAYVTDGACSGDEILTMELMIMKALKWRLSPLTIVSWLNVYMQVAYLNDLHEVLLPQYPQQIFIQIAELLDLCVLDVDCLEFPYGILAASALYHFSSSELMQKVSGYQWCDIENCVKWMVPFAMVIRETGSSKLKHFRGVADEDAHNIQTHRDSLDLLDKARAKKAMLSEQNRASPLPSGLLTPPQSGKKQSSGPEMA
CDK3/Cyclin E (Homo sapiens), sequence (Q00526 whole entry, looked up): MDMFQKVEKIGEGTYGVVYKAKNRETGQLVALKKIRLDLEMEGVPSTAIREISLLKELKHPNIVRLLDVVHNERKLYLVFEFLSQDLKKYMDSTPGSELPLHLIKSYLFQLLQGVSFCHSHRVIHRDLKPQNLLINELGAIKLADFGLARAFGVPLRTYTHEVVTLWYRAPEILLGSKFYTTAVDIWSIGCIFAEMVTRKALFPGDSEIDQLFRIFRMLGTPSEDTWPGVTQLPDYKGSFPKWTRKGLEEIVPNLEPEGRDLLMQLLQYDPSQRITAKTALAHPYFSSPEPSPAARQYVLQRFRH
Cyclin-dependent kinase 4 (Homo sapiens), sequence (P11802 whole entry): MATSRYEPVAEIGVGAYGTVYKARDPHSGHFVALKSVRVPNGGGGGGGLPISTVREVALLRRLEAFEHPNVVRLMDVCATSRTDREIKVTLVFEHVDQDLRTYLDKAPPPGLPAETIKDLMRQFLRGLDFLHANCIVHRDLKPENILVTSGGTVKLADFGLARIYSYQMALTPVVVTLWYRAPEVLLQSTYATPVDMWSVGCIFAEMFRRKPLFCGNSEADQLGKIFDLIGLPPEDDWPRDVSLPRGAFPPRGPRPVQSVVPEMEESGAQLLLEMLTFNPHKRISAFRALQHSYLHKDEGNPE
Dual specificity tyrosine-phosphorylation-regulated kinase 1B (Homo sapiens), sequence (Q9Y463 whole entry, looked up): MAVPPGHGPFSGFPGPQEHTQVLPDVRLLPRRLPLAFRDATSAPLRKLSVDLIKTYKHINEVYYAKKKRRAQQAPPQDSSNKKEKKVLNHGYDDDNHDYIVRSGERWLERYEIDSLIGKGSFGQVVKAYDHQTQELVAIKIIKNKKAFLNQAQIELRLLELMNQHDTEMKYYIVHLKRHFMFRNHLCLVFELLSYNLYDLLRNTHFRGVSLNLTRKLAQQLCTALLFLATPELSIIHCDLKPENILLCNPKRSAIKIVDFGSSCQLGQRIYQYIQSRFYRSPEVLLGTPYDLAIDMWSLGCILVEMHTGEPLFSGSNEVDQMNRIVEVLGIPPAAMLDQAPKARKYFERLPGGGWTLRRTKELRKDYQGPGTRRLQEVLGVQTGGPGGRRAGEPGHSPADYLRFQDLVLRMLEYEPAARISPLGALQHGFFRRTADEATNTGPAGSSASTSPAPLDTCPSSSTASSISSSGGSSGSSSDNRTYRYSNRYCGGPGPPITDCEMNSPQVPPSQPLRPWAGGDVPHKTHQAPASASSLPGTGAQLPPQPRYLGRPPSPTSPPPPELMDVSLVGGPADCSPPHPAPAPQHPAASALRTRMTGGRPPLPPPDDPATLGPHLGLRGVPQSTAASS
Dual specificity protein kinase CLK3 (Homo sapiens), sequence (P49761 whole entry, looked up): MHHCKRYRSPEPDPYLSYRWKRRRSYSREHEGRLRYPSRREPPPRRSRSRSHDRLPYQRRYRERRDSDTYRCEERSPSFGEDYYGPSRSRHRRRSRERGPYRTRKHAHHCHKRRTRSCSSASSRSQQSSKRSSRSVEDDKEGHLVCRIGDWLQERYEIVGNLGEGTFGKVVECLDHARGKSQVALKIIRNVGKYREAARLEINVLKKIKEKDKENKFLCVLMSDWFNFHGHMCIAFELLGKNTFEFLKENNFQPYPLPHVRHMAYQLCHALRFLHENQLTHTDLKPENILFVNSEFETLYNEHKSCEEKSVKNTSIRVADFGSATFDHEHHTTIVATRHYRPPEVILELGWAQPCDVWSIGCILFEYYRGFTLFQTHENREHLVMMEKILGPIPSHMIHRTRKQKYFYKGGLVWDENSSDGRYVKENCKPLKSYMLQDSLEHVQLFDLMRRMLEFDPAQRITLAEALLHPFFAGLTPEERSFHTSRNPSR
Cyclin-dependent kinase 5 (Homo sapiens), sequence (Q00535 whole entry, looked up): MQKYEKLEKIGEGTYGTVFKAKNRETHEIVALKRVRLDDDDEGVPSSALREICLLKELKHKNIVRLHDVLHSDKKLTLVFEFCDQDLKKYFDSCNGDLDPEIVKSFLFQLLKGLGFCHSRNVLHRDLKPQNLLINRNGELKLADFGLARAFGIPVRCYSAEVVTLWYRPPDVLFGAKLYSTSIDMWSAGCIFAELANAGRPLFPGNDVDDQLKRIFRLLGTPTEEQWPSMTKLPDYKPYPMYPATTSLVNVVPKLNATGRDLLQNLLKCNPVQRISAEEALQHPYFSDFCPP

Turning to `CCC(=O)Nc1ccc(C)c(-c2ccc(C(=O)NCC3CC3)cc2)c1`, the inhibition (in general, the change of the read-out against control, counted positive when it falls) in experiment [1] was -2.39%; in experiment [2], 3.38%; in experiment [3], 5.05%; in experiment [4] it was 1.58%; in [5], 1.54%; in experiment [6], 0.4%. The inhibition in experiment [7] is 0%; in [8] it was 0.05%; in experiment [9], -0.08%; in [10] it was 0.16%; in experiment [11], -0.21%; in experiment [12], 1.98%. For the same molecule, the inhibition in experiment [13] was 3.18%; in [14], -0.71%; in experiment [15], 0.18%; in experiment [16], 3.11%; in experiment [17] it was 2.91%; in [18] it was 1.84%. Further, the inhibition in experiment [19] was 3.42%; in experiment [20], 0.54%.
As to `NC(=O)c1cc(-c2ccncc2)cc(-c2ccccc2)c1N`, the inhibition is -0.18% in [1]; 2.8% in experiment [2]; 2.69% in experiment [3]; 0.58% in experiment [4]; 0.44% in [5]; -1.43% in [6]. For the same molecule, the inhibition in experiment [7] is 2.3%; in [8], 1.45%; in experiment [9], 1.33%; in experiment [10], 1.22%; in [11], 2.34%; in [12], 6.65%. Besides, the inhibition in experiment [13] amounted to 29.2%; in experiment [14], 3.05%; in experiment [15], 17.9%; in [16] it was 3.61%; in [17], 4.25%; in experiment [18], 3.97%. The inhibition is 12.7% in experiment [19] and 2.53% in experiment [20].
With `NC(=O)Cc1ccccc1Oc1nccc(-c2c(-c3ccc(F)cc3)ncn2C2CCNCC2)n1`, the inhibition was -1.4% in experiment [1]; 0.31% in [2]; 0.75% in [3]; 0.66% in experiment [4]; 0.67% in [5]; -4.52% in [6]. Further, the inhibition in experiment [7] worked out at 0.67%; in experiment [8], 1.69%; in experiment [9], 2.11%; in experiment [10], 1.44%; in experiment [11], 1.79%; in experiment [12], 4.01%. For the same molecule, the inhibition in experiment [13] is 5.44%; in experiment [14] it was 2.79%; in experiment [15], 3.43%; in experiment [16], 2.28%; in experiment [17], 3.74%; in [18] it was 1.87%. In addition, the inhibition in experiment [19] is 3.05%; in experiment [20], -0.25%.
With `O=C(Nc1n[nH]c2nc(-c3ccco3)ccc12)C1CC1`, the inhibition was 4.64% in experiment [1]; 1.89% in [2]; 2.71% in experiment [3]; -0.11% in [4]; 1.68% in [5]; 3.9% in experiment [6]. Further, the inhibition in [7] was 8.22%; in experiment [8], -0.38%; in experiment [9], -0.4%; in [10], 0.26%; in experiment [11], 0.48%; in experiment [12] it was -0.57%. Besides, the inhibition in experiment [13] was 1.05%; in [14], -0.1%; in experiment [15], 1.34%; in experiment [16] it was 1.49%; in [17], 1.64%; in experiment [18] it was 11.5%. Besides, the inhibition in [19] was 48.9%.
Turning to `O=C(Nc1n[nH]c2cc(-c3cc(F)ccc3F)ccc12)C1CC1`, the inhibition in [1] is 5.19%; in experiment [2] it was 1.96%; in [3], 8.77%; in experiment [4], 0.68%; in experiment [5] it was 5.38%; in [6] it was 4.69%. The inhibition in [7] was 39.6%; in experiment [8], -0.48%; in experiment [9] it was 1.29%; in [10], 0.11%; in experiment [11], 1.26%; in experiment [12] it was 2.37%. Besides, the inhibition was 4.39% in experiment [13]; -0.4% in experiment [14]; -0.93% in experiment [15]; 2.2% in experiment [16]; 3.59% in experiment [17]; 7.07% in experiment [18]. The inhibition in experiment [19] is 30.4%.
With `O=C1NC(=O)C(c2cccc(Cl)c2)=C1Nc1ccc(Cl)c(C(=O)O)c1`, the inhibition in experiment [1] is -3.39%; in experiment [2] it was 1.47%; in experiment [3], 1.74%; in experiment [4] it was -0.04%; in experiment [5], 1.05%; in experiment [6], -2.3%. Further, the inhibition in experiment [7] came to 1.32%; in experiment [8] it was 3.2%; in experiment [9], 0.9%; in experiment [10], 1.12%; in experiment [11], 2.4%; in [12], 1.22%. Besides, the inhibition was 5.02% in experiment [13]; -0.3% in [14]; 1.57% in experiment [15]; 1.93% in experiment [16]; 2.84% in [17]; 32.8% in [18]. Besides, the inhibition in experiment [19] came to 77.5%.
For the molecule `FC(F)(F)c1cccc(Nc2nccc(-c3cnn4nc(-c5ccccc5)ccc34)n2)c1`, the inhibition worked out at 2.5% in [1]; 1.39% in experiment [2]; 5.84% in experiment [3]; 0.4% in experiment [4]; 3.29% in experiment [5]; 0.39% in experiment [6]. The inhibition turned out to be 2.53% in experiment [7]; 57.2% in [8]; 92.1% in experiment [9]; 1.66% in [10]; 6.92% in experiment [11]; 1.59% in experiment [12]. Also, the inhibition came to 8.11% in [13]; 0.33% in experiment [14]; 8.12% in experiment [15]; 1.14% in experiment [16]; 0.09% in experiment [17]; 23.5% in experiment [18]. In addition, the inhibition in experiment [19] turned out to be 67.8%.
